Screening results: PubChem BioAssay, Paczesny and Yang Labs, IUPUI and University of Michigan
The entries come from a sample that favours hits as a whole.
ST2 IL33 inh: inhibitors of human ST2 (IL1RL1) binding to IL-33, primary screen, biochemical, AlphaLISA; AlphaLISA ST2-Fc/biotin-IL-33 interaction, 1 h; 78,000 compounds, 2.3% hits; inhibition, % for hits at 17 µM; Interleukin-1 receptor-like 1 (Homo sapiens), Q01638; in the data active = inhibition above about 30%
Target sequence (Q01638 whole entry, looked up): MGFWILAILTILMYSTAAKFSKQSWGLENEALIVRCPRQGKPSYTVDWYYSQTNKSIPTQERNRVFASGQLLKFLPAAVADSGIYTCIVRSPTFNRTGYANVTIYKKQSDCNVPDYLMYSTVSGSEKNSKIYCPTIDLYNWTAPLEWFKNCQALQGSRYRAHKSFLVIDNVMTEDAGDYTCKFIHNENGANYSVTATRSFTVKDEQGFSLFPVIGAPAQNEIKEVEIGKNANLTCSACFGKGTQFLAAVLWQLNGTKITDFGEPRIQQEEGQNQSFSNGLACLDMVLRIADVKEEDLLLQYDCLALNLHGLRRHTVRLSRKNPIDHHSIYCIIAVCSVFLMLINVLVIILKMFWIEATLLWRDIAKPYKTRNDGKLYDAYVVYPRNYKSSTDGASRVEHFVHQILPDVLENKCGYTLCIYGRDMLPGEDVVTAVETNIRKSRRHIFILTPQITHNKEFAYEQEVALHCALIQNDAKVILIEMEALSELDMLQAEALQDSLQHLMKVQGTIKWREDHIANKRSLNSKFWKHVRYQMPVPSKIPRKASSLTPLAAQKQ
The depositor's hits bear a star; ! = repeats disagree.

O=C(Nc1cccc(Cl)c1Cl)c1cccc(Br)c1 was read as ST2 IL33 inh inactive.
Cc1c(NC(=O)c2cccc(I)c2)cccc1[N+](=O)[O-] was read as ST2 IL33 inh inactive.
`O=C(c1nn2cc(Br)cnc2c1Br)N1CCOCC1` gave ST2 IL33 inh inactive.
For O=C1c2ccccc2-c2ccc(Br)cc21 the results were ST2 IL33 inh 32.0%*.
`COc1cccc(/C=C2/SC(=N)N(c3nonc3N)C2=O)c1` gave ST2 IL33 inh inactive.
Screening O=C(Nc1ccc(Cl)cc1)c1cnccn1 returned ST2 IL33 inh inactive.
Screening CCOc1ccc(/C=C2\N=C(c3cccc(F)c3)OC2=O)cc1OC returned ST2 IL33 inh inactive.
For COc1ccc(C2C(C(=O)NCCN(C)C)c3cc(OC)c(OC)cc3C(=O)N2C)cc1 (stereo not drawn) the results were ST2 IL33 inh 33.0%*.
`O=C(c1cccc(Br)c1)N1CCOCC1` gave ST2 IL33 inh inactive.
Screening CC12C(=O)N(c3cccc([N+](=O)[O-])c3)C(=O)C1C1C=CC2C1 (stereo not drawn) returned ST2 IL33 inh inactive.
For CCc1nc2c(c(=O)[nH]1)C1(CCCCC1)Cc1ccccc1-2 the results were ST2 IL33 inh inactive.
For O=C(Nc1ccccc1C(=O)O)c1ccc2c(c1)C(=O)N(c1ccccn1)C2=O the results were ST2 IL33 inh inactive.
For CC1=C(C(N)=O)C(c2ccc(O)cc2)n2nc(SCc3ccccc3)nc2N1 (stereo not drawn) the results were ST2 IL33 inh inactive.
Screening O=C1CC(Nc2ccc(N3CCOCC3)cc2)C(=O)N1c1ccc2c(c1)OCO2 (stereo not drawn) returned ST2 IL33 inh 55.0%*.
`Cn1c(=O)c(N)c2c3c(cccc31)C(=O)c1ccccc1-2` gave ST2 IL33 inh 31.0%*.
O=C1CC(Nc2ccccc2)C(=O)N1c1ccc(Br)cc1 (stereo not drawn) was read as ST2 IL33 inh inactive.
Screening CCc1ccc(C(=O)c2c[nH]c3ccc(CC)cc3c2=O)cc1 returned ST2 IL33 inh inactive.
For O=C(O)c1cccc(NC2=CC(=NS(=O)(=O)c3ccc(F)cc3)c3ccccc3C2=O)c1 the results were ST2 IL33 inh 45.0%*.
`CN1CCC(n2cnc(-c3ccccc3)c2-c2cccc3cccnc23)CC1` gave ST2 IL33 inh 30.0%*.
`O=C(O)c1ccc(CN2CCN(c3ccc([N+](=O)[O-])cc3)CC2)cc1` gave ST2 IL33 inh inactive.
Cn1c(=O)c(-c2ccccc2N)nc2cc3ccccc3cc21 was read as ST2 IL33 inh 32.0%*.
O=[N+]([O-])c1cccc(-c2nc(N3CCOCC3)c3ccccc3n2)c1 was read as ST2 IL33 inh inactive.
`N#CSCCCCOc1cccc(Cl)c1` gave ST2 IL33 inh inactive.
O=C(CSc1ncccn1)Nc1nc(-c2ccccc2)cs1 was read as ST2 IL33 inh inactive.
Screening CCOCC(=O)Nc1c(C(=O)Nc2cccc(F)c2)oc2ccccc12 returned ST2 IL33 inh inactive.
`COc1cc(Br)c(Br)c(C=Nc2ccc(F)cc2)c1O` gave ST2 IL33 inh inactive.
`O=[N+]([O-])c1cccc(CN2CCCCC2CCO)c1` (stereo not drawn) gave ST2 IL33 inh inactive.
Cc1ccc(S(=O)(=O)N=C2C=CC(=O)c3ccccc32)c(C)c1 was read as ST2 IL33 inh 61.0%*.
O=C(O)COc1ccc(C=C2C(=O)c3ccccc3C2=O)cc1Cl was read as ST2 IL33 inh inactive.
CCc1ccc(S(=O)(=O)N(CC)CC)cc1 was read as ST2 IL33 inh inactive.
`O=c1c(CN2CC[C@@H](c3ccc4c(c3)OCO4)[C@H](O)C2)coc2ccccc12` gave ST2 IL33 inh inactive.
For Brc1ccc(-c2noc(COc3ccccc3)n2)cc1 the results were ST2 IL33 inh inactive.
For COc1cc(/C=C2/C(=O)NN(c3ccc(Cl)cc3)C2=O)cc([N+](=O)[O-])c1O the results were ST2 IL33 inh inactive.
`CN1CCN(Cc2cc(O)ccc2[N+](=O)[O-])CC1` gave ST2 IL33 inh inactive.
For COc1ccc(N(CC(=O)NCc2ccccn2)S(=O)(=O)c2ccc(C)c([N+](=O)[O-])c2)cc1 the results were ST2 IL33 inh inactive.
Screening CCCOc1ccc(-c2nc3s/c(=C\c4ccc(OC)c(OC)c4)c(=O)n3n2)cc1 returned ST2 IL33 inh inactive.
For O=C(Nc1cc(Cl)cc(Cl)c1)c1ccccc1Cl the results were ST2 IL33 inh inactive.
For O=C(O)c1cccnc1CN1CCCC(c2nc3ccccc3o2)C1 (stereo not drawn) the results were ST2 IL33 inh inactive.
For Cn1c(=O)c(/C=C/c2cccs2)nc2ccccc21 the results were ST2 IL33 inh 36.0%*.
For Cn1c(=O)cc2c3c(c(Nc4ccccc4)ccc31)C(=O)c1ccccc1-2 the results were ST2 IL33 inh 40.0%*.
`Cc1ccc(N=Cc2ccc(N(C)C)c([N+](=O)[O-])c2)cc1` gave ST2 IL33 inh inactive.
`CCOC(=O)C1=C(C)NC2=C(C(=O)c3ccccc32)C1c1ccc(C(C)C)cc1` (stereo not drawn) gave ST2 IL33 inh inactive.
CSc1ccccc1N1C(=O)CN(Cc2cccn2-c2ccccn2)CC1C (stereo not drawn) was read as ST2 IL33 inh inactive.
`N#Cc1ccc(-c2ccccc2)nc1SCC(=O)c1ccc(O)c(O)c1` gave ST2 IL33 inh inactive.
Screening CCN1CCN(C(=O)CCC2CCN(CC3=CC[C@H]4C[C@@H]3C4(C)C)CC2)CC1 returned ST2 IL33 inh inactive.
Screening CC1OC(c2c(O)cc3oc(-c4ccc(O)cc4)cc(=O)c3c2O)C(O[C@@H]2O[C@@H](C)[C@H](O)[C@@H](O)[C@H]2O)C(O)C1O (stereo partly drawn) returned ST2 IL33 inh inactive.
CCC(C)(C)c1nnc(NC(=O)NCc2ccc(F)cc2F)s1 was read as ST2 IL33 inh inactive.
Screening O=C(O)[C@@H]1[C@H](C(=O)Nc2ccc(Cl)cc2Cl)[C@@H]2C=C[C@H]1C2 returned ST2 IL33 inh inactive.
Cc1cnc(N2CCC(O)(c3ccccc3)CC2)nc1N(C)C was read as ST2 IL33 inh 35.0%*.
Screening CCOc1cc(/C=C2/NC(=O)NC2=O)ccc1OCc1ccccc1C#N returned ST2 IL33 inh inactive.
Cc1ccc(C(=O)N[C@H]2CO[C@H]3[C@@H]2OC[C@@H]3n2nnnc2-c2ccc(N(C)C)cc2)cc1 was read as ST2 IL33 inh inactive.
For FC(F)(F)c1cccc(-c2ncnn2-c2ccc(Br)nc2)c1 the results were ST2 IL33 inh inactive.
`COc1ccccc1-c1nc2ccc(Br)cc2c(=O)o1` gave ST2 IL33 inh inactive.
`CC(C)C1=CCC(C(=O)O)C(C(=O)O)C1` (stereo not drawn) gave ST2 IL33 inh inactive.
`Cn1ccnc1SCCNS(=O)(=O)NCc1ccccc1` gave ST2 IL33 inh 31.0%*.
COc1ccccc1/C=C/C1=NC(=C\c2ccc([N+](=O)[O-])cc2)/C(=O)O1 was read as ST2 IL33 inh inactive.
CCCNS(=O)(=O)c1ccc(OC)c(OC)c1 was read as ST2 IL33 inh inactive.
`Cc1ccn2c(Nc3ccccc3)c(-c3ccc(C)o3)nc2c1` gave ST2 IL33 inh inactive.
For c1ccc(-c2nnc(SCC3CCOCO3)n2-c2ccccc2)cc1 (stereo not drawn) the results were ST2 IL33 inh 31.0%*.
